Laboratory results: the supplement of paper PMC10849652
Targets with a hit are over-represented here; the source holds about 8,800 in all. About 0.5% of all pairs of compound and target were hits.

Legend:
Assay in all cases: log2 fold change, soluble protein after heating vs DMSO (PISA); higher = thermal stabilisation; K562 lysate, 10 uM; active = over 0.2 and 3.5 SD of the protein, either way, in both replicates (recomputed)
[1] = compound: CS(=O)(=O)CCNCc1ccc(-c2ccc3ncnc(Nc4ccc(OCc5cccc(F)c5)c(Cl)c4)c3c2)o1 [lapatinib]
Summary of the method: (§1)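 K562 pellets were dounce-homogenised in PBS pH 7.4 containing 1 mM MgCl2, and the crude extract, at 1 mg/mL protein, was exposed to 10 μM compound for 30 min. Aliquots were heated for 3 min across 48°C-58°C, pooled, brought to 0.5% NP-40 at 4°C and spun at 21,000xg for 90 min, with the supernatant taken as soluble protein. TMTpro 16plex LC-MS/MS with equalised channel sums quantified that protein. Values are log-two fold changes in thermal stability relative to solvent controls, taken from duplicates.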

[2] = compound: CS(=O)(=O)N1CCN(Cc2cc3nc(-c4cccc5[nH]ncc45)nc(N4CCOCC4)c3s2)CC1 [pictilisib]
Summary of the method: as §1

[3] = compound: C[C@@H](Oc1cc(-c2cnn(C3CCNCC3)c2)cnc1N)c1c(Cl)ccc(F)c1Cl [crizotinib]
Summary of the method: as §1

[4] = compound: C[C@H](C1=CC=C(C=C1)C(=O)NC2=C3C=CNC3=NC=C2)N
Summary of the method: as §1

[5] = compound: C[C@H](Nc1ncnc2nc[nH]c12)c1cc2cccc(Cl)c2c(=O)n1-c1ccccc1 [duvelisib]
Summary of the method: as §1

[6] = compound: Cc1cc(Nc2cc(CN3CCOCC3)c3nc(C)c(Cc4ccc(Cl)cc4F)n3n2)n[nH]1 [gandotinib]
Summary of the method: as §1

[7] = compound: Cc1cc(Nc2cc(N3CCN(C)CC3)nc(Sc3ccc(NC(=O)C4CC4)cc3)n2)n[nH]1 [tozasertib]
Summary of the method: as §1

[8] = compound: Cc1ccc(-n2nc(C(C)(C)C)cc2NC(=O)Nc2ccc(OCCN3CCOCC3)c3ccccc23)cc1 [doramapimod]
Summary of the method: as §1

[9] = compound: Cc1ccc(NC(=O)c2ccc(CN3CC[C@H](N(C)C)C3)c(C(F)(F)F)c2)cc1Nc1nccc(-c2cncnc2)n1 [bafetinib]
Summary of the method: as §1

[10] = compound: Cc1cccc(CC(=O)N2CCc3c2ccc(-c2cn(C)c4ncnc(N)c24)c3F)n1
Summary of the method: as §1

[11] = compound: Cc1cn(-c2cc(NC(=O)c3ccc(C)c(Nc4nccc(-c5cccnc5)n4)c3)cc(C(F)(F)F)c2)cn1 [nilotinib]
Summary of the method: as §1

[12] = compound: Cc1nc(Nc2n[nH]c3c2CN(C(=O)N[C@H](CN(C)C)c2ccccc2)C3(C)C)c2sccc2n1
Summary of the method: as §1

[13] = compound: Cc1nc(Nc2ncc(C(=O)Nc3c(C)cccc3Cl)s2)cc(N2CCN(CCO)CC2)n1 [dasatinib]
Summary of the method: as §1

[14] = compound: Cc1ncc(-c2ccnc(Nc3ccc(S(C)(=O)=O)cc3)n2)n1C(C)C
Summary of the method: as §1

[15] = compound: Cn1cc(-c2ccc3c(c2)CCN3C(=O)Cc2cccc(C(F)(F)F)c2)c2c(N)ncnc21
Summary of the method: as §1

[16] = compound: Cn1cc(CNCC2CCN(c3ncc(C(=O)NO)cn3)CC2)c2ccccc21 [quisinostat]
Summary of the method: as §1

[17] = compound: Cn1cncc1[C@@](N)(c1ccc(Cl)cc1)c1ccc2c(c1)c(-c1cccc(Cl)c1)cc(=O)n2C [tipifarnib]
Summary of the method: as §1

[18] = compound: NC(=O)Nc1cc(-c2cccc(F)c2)sc1C(=O)N[C@H]1CCCNC1
Summary of the method: as §1

[19] = compound: NC(=O)c1cnc(N[C@@H]2CCCC[C@@H]2N)nc1Nc1cccc(-n2nccn2)c1
Summary of the method: as §1

[20] = compound: NC1(c2ccc(-c3nc4ccn5c(=O)[nH]nc5c4cc3-c3ccccc3)cc2)CCC1
Summary of the method: as §1

Measured: log2 fold change

TELO2 (UniProt Q9Y4R8)
UniProt Q9Y4R8, sequence (Q9Y4R8 whole entry, looked up): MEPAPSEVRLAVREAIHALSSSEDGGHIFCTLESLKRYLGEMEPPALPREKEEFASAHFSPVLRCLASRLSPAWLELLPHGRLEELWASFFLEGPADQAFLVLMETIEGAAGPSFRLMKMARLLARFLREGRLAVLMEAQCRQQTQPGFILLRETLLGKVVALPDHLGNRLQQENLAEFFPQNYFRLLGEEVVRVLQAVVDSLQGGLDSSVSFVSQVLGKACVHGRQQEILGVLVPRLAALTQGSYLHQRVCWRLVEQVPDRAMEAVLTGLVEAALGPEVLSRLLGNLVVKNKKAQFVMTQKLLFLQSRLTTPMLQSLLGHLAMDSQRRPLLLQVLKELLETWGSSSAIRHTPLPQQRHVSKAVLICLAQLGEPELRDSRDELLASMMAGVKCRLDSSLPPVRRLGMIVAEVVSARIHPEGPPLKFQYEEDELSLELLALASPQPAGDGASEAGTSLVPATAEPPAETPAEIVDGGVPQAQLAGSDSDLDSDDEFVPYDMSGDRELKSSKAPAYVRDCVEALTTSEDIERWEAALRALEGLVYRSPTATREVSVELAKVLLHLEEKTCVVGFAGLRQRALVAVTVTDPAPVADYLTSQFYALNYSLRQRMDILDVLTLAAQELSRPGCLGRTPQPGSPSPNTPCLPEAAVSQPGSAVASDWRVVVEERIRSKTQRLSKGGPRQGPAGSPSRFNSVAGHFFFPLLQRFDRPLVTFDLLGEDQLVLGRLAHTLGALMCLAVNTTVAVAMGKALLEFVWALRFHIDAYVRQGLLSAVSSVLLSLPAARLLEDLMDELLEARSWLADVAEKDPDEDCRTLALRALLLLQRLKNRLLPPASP
inactive: [1] -0.016 | [2] -0.01 | [3] -0.053 | [4] -0.038 | [5] -0.015 | [6] -0.087 | [7] -0.012 | [8] 0.037 | [9] -0.054 | [10] 0.056 | [11] -0.012 | [12] -0.014 | [13] -0.082 | [14] -0.021 | [15] 0.035 | [16] -0.057 | [17] -0.013 | [18] 0.058 | [19] 0.003 | [20] -0.03

THEMIS2 (UniProt Q5TEJ8)
inactive: [1] -0.052 | [2] 0.029 | [3] -0.025 | [4] 0.004 | [5] -0.026 | [6] -0.001 | [7] 0.006 | [8] -0.042 | [9] -0.059 | [10] 0.065 | [11] -0.096 | [12] 0.06 | [13] -0.092 | [14] -0.144 | [15] 0.059 | [16] 0.03 | [17] -0.039 | [18] 0.051 | [19] 0.095 | [20] 0.019

TUT4 (UniProt Q5TAX3)
inactive: [1] -0.003 | [2] -0.041 | [3] 0 | [4] -0.064 | [5] 0.006 | [6] -0.001 | [7] 0.047 | [8] -0.023 | [9] -0.039 | [10] 0.15 | [11] -0.06 | [12] 0.02 | [13] -0.097 | [14] 0.001 | [15] -0.001 | [16] -0.054 | [17] -0.045 | [18] 0.055 | [19] 0.048 | [20] -0.002

TPM3 (UniProt P06753)
inactive: [1] 0.014 | [2] 0.005 | [3] 0.022 | [4] 0.123 | [5] 0.009 | [6] -0.039 | [7] -0.003 | [8] -0.022 | [9] 0.052 | [10] -0.088 | [11] 0.014 | [12] -0.033 | [13] 0.023 | [14] 0.028 | [15] -0.012 | [16] 0.046 | [17] 0.033 | [18] -0.042 | [19] -0.02 | [20] 0.034

TUBB6 (UniProt Q9BUF5)
UniProt Q9BUF5, sequence (Q9BUF5 whole entry, looked up): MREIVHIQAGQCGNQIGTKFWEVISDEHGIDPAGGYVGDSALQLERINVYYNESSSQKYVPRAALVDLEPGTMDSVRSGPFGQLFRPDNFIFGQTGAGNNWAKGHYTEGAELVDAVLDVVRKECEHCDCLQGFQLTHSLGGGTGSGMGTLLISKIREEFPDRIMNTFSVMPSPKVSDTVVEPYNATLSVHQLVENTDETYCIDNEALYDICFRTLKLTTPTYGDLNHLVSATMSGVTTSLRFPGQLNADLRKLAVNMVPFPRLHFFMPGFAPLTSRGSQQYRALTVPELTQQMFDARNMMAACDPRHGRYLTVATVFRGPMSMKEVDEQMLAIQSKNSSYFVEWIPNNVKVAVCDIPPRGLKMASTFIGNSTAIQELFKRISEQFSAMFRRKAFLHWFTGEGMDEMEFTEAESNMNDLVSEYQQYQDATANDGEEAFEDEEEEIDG
inactive: [1] -0.038 | [2] -0.015 | [3] -0.056 | [4] 0.003 | [5] 0.009 | [6] -0.009 | [7] -0.02 | [8] -0.047 | [9] -0.023 | [10] -0.018 | [11] -0.002 | [12] -0.023 | [13] -0.031 | [14] 0.006 | [15] -0.006 | [16] -0.028 | [17] 0.021 | [18] 0.022 | [19] -0.001 | [20] 0.004

TBK1 (UniProt Q9UHD2)
inactive: [1] 0.042 | [2] 0.054 | [4] -0.059 | [5] -0.046 | [6] 0.342 | [7] 0.314 | [8] -0.024 | [9] 0.007 | [10] -0.044 | [11] -0.003 | [13] 0.029 | [14] 0.125 | [15] 0.251 | [16] -0.097 | [17] -0.026 | [18] 0.209 | [19] 0.032 | [20] -0.074
active: [3] 0.469 | [12] 0.618

TUBGCP5 (UniProt Q96RT8)
UniProt Q96RT8, sequence (Q96RT8 whole entry, looked up): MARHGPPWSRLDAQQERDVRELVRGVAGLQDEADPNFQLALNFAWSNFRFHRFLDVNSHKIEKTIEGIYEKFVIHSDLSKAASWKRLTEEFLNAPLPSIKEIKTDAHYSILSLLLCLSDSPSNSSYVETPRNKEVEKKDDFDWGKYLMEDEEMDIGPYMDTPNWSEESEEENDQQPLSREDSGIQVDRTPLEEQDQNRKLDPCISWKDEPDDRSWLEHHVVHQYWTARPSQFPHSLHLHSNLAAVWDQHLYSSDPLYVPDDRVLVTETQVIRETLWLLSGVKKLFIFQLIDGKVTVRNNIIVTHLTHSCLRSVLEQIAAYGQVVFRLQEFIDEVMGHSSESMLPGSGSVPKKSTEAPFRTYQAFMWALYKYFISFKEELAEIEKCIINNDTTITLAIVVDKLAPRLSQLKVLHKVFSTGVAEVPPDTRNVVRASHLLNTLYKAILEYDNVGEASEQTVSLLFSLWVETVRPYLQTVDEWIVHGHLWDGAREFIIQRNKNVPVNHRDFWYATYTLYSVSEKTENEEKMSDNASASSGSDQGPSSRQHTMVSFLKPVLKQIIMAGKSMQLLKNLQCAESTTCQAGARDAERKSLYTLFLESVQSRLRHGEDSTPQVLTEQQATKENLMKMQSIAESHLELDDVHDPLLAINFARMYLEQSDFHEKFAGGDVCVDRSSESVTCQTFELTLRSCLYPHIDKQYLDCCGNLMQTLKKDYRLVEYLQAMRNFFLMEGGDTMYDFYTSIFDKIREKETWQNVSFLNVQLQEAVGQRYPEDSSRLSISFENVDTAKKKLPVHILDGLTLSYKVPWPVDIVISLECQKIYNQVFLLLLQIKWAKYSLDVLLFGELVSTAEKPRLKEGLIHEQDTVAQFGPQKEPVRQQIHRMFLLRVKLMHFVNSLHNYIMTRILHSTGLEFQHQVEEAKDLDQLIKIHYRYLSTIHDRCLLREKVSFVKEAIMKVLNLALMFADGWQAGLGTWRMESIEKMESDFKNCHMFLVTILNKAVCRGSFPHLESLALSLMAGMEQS
active: [19] -0.68
inactive: [1] 0.11 | [2] 0.037 | [3] -0.064 | [4] -0.044 | [5] 0.103 | [6] -0.009 | [7] 0.113 | [8] 0.044 | [9] -0.121 | [10] 0.101 | [11] 0.024 | [12] 0.04 | [13] 0.119 | [14] 0.048 | [15] -0.094 | [16] 0.203 | [17] 0.012 | [18] 0.077

TGFBRAP1 (UniProt Q8WUH2)
UniProt Q8WUH2, sequence (Q8WUH2 whole entry, looked up): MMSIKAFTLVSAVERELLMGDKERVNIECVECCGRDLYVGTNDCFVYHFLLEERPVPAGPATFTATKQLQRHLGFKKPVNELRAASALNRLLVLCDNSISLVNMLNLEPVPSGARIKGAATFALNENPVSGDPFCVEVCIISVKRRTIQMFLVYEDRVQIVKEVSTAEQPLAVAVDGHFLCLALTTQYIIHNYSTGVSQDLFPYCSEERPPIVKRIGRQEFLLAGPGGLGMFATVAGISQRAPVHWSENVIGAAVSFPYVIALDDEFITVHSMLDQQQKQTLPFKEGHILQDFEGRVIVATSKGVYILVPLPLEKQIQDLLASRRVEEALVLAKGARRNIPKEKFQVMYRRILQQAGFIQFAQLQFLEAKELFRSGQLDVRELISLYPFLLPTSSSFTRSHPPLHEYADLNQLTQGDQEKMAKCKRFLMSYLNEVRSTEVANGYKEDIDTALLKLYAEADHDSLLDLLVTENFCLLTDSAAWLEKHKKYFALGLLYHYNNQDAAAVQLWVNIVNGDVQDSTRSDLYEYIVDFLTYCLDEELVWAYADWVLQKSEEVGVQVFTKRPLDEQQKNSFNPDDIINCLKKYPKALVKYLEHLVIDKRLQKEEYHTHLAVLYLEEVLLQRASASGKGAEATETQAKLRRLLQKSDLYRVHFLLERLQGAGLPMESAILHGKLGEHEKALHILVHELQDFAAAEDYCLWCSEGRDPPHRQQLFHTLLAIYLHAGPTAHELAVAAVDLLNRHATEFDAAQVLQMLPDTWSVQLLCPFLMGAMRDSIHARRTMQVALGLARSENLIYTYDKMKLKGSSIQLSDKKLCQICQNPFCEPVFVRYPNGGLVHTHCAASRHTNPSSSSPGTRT
inactive: [1] -0.029 | [2] -0.021 | [3] -0.034 | [4] -0.001 | [5] -0.03 | [6] -0.138 | [7] 0.052 | [8] 0.028 | [9] -0.056 | [10] -0.007 | [11] 0.005 | [12] -0.043 | [13] -0.048 | [14] -0.015 | [15] 0.06 | [16] -0.076 | [17] 0.004 | [18] 0.029 | [19] 0.009 | [20] 0.04

THOC5 (UniProt Q13769)
UniProt Q13769, sequence (Q13769 whole entry, looked up): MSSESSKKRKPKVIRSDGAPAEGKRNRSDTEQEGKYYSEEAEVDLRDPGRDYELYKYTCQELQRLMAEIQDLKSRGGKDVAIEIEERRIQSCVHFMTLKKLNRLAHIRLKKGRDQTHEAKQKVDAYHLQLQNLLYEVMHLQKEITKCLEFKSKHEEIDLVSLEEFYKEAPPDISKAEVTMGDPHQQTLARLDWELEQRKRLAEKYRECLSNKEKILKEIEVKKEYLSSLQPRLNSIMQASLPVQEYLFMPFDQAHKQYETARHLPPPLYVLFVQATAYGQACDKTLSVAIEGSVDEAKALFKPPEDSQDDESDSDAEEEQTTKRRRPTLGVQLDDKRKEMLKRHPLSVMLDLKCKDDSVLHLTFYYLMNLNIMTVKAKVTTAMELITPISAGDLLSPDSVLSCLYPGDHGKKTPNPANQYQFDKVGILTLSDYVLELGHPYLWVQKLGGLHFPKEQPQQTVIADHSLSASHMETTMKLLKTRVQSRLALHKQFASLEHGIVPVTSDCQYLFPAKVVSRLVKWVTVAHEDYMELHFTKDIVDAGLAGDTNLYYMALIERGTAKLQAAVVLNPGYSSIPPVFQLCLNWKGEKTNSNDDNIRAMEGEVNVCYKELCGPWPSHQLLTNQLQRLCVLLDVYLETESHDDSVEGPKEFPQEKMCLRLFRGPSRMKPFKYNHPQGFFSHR
inactive: [1] -0.036 | [2] -0.007 | [3] -0.011 | [4] -0.024 | [5] -0.009 | [6] -0.021 | [7] -0.01 | [8] 0.02 | [9] -0.009 | [10] 0.035 | [11] -0.035 | [12] 0.006 | [13] -0.014 | [14] -0.036 | [15] 0.029 | [16] -0.006 | [17] -0.019 | [18] 0.021 | [19] 0.009 | [20] -0.01

TUBB4B (UniProt P68371)
inactive: [1] 0.027 | [2] 0.017 | [3] -0.027 | [4] 0.053 | [5] -0.029 | [6] 0.004 | [7] 0.011 | [8] -0.024 | [9] 0.027 | [10] -0.043 | [11] 0.049 | [12] -0.05 | [13] -0.025 | [14] -0.034 | [15] -0.005 | [16] 0.033 | [17] -0.001 | [18] 0.006 | [19] -0.019 | [20] 0.009

TFIP11 (UniProt Q9UBB9)
UniProt Q9UBB9, sequence (Q9UBB9 whole entry, looked up): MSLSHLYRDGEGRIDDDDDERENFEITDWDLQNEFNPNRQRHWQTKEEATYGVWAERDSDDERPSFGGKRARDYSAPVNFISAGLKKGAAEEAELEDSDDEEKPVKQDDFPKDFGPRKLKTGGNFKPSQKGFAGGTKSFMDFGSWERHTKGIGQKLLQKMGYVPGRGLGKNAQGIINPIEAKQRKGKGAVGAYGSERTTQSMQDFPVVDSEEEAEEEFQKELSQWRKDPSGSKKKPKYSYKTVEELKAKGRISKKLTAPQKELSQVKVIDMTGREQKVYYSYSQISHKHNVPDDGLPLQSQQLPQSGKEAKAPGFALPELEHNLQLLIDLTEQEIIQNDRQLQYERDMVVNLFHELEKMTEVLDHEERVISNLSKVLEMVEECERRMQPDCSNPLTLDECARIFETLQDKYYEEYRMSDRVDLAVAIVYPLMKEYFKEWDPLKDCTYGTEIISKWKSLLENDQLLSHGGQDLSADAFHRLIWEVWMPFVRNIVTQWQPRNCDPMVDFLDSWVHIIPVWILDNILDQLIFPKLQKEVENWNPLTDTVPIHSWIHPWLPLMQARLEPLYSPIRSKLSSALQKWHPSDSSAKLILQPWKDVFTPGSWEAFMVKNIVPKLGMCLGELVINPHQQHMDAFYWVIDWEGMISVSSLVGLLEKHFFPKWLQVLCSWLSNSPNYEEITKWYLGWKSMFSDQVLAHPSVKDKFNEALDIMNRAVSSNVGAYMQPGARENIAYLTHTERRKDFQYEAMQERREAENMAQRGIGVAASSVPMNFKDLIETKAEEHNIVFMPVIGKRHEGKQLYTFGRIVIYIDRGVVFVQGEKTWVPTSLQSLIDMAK
inactive: [1] -0.032 | [2] 0.061 | [3] -0.085 | [4] -0.031 | [5] -0.053 | [6] -0.097 | [7] 0.051 | [8] 0.043 | [9] -0.114 | [10] 0.06 | [11] 0.004 | [12] 0.003 | [13] -0.059 | [14] 0.035 | [15] 0.01 | [16] -0.067 | [17] -0.005 | [18] 0.048 | [19] 0 | [20] -0.004

TMOD1 (UniProt P28289)
UniProt P28289, sequence (P28289 whole entry, looked up): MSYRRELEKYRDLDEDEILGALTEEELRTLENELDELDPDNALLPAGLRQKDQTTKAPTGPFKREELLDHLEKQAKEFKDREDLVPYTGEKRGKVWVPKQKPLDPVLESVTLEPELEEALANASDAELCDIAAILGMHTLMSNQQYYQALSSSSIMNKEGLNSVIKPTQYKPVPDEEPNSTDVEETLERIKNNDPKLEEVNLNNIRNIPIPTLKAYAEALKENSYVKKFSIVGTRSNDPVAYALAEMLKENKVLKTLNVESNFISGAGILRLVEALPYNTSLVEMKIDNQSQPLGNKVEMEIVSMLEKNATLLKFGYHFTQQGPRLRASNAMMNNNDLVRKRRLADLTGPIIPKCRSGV
inactive: [1] 0 | [2] -0.032 | [3] -0.011 | [4] 0.039 | [5] -0.008 | [6] -0.059 | [7] 0.026 | [8] 0.019 | [9] -0.004 | [10] -0.029 | [11] -0.029 | [12] -0.032 | [13] 0.011 | [14] -0.02 | [15] 0.014 | [16] -0.007 | [17] -0.013 | [18] 0.031 | [19] 0.008 | [20] -0.015

TRAPPC9 isoform 2 (UniProt Q96Q05)
inactive: [1] -0.02 | [2] 0.012 | [3] -0.084 | [4] -0.053 | [5] -0.038 | [6] -0.037 | [7] 0.037 | [8] 0.029 | [9] -0.026 | [10] 0.021 | [11] 0.034 | [12] 0.005 | [13] -0.051 | [14] -0.011 | [15] 0.068 | [16] -0.07 | [17] 0.026 | [18] 0 | [19] -0.011 | [20] -0.073

UBTF (UniProt P17480)
inactive: [1] -0.013 | [2] -0.024 | [3] -0.037 | [4] 0.071 | [5] -0.015 | [6] -0.103 | [7] 0.004 | [8] -0.008 | [9] -0.039 | [10] -0.011 | [11] 0.001 | [12] 0.031 | [13] -0.021 | [14] -0.039 | [15] 0.004 | [16] 0 | [17] 0.015 | [18] 0.044 | [19] -0.01 | [20] -0.042

TBL3 (UniProt Q12788)
inactive: [1] -0.022 | [2] -0.027 | [3] -0.017 | [4] -0.028 | [5] -0.009 | [6] -0.05 | [7] -0.008 | [8] -0.024 | [9] -0.019 | [10] 0.04 | [11] -0.009 | [12] 0.025 | [13] -0.013 | [14] 0.016 | [15] 0.011 | [16] -0.046 | [17] 0.008 | [18] 0.056 | [19] -0.032 | [20] -0.052

TPX2 (UniProt Q9ULW0)
inactive: [1] 0.008 | [2] 0.032 | [3] 0.023 | [4] 0.01 | [5] 0.002 | [6] 0.04 | [7] -0.003 | [8] 0.049 | [9] -0.023 | [10] -0.011 | [11] -0.001 | [12] 0.007 | [13] -0.002 | [14] 0.002 | [15] 0 | [16] -0.04 | [17] -0.007 | [18] -0.021 | [19] -0.02 | [20] -0.004
